BAZ2B block = BAZ2B (human) inhibition; AlphaScreen BAZ2B-H3K14Ac peptide displacement; Potency, µM (doses to about 114 µM), for the others: at the top dose activity change, negative = inhibition, actives largely listed as inhibitors; 360,000 tested, 4.4% active; AID 504333; also: % is scaled to controls: 0 for no effect and ±100 for the full control effect; nearly all actives have a fitted effect of over 60% in size
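AlphaScreen luminescence quantifies BAZ2B engagement of H3K14Ac peptide; the protein and biotinylated peptide are both at 50 nM final, buffer PBS pH 7.4 with 0.01% Tween-20, all steps at room temperature.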
HP1b binding inh = HP1-beta chromodomain-methylated histone interaction inhibition; P83916; AlphaScreen HP1-beta / biotin-H3K9me3 peptide binding; Potency, µM (series often up to 114 µM), without a hit: at the highest dose activity change, negative = inhibition, usual class: inhibitors; 390,000 tested, 0.56% active; also: nearly all actives have a fitted effect of over 70% in size
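Compound inhibition of the preformed complex between 50 nM HP1-beta and 50 nM biotinylated H3K9me3 peptide was read by AlphaScreen. Buffer was PBS pH 7.4 with 0.01% Tween-20. Incubations ran 30 min at room temperature, with 10 ug/mL donor/acceptor beads.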
PLK1 PBD inh = PLK1 (human) polo-box domain binding inhibition | Plk1 PBD binding of FITC phosphopeptide, fluorescence polarization | Potency, µM, for inactives: max response, negative = inhibition, most hits filed as inhibitors | 360,000 tested, 2.8% active | AID 720504; also: series mostly up to about 57 µM; % is scaled to controls: 0 for no effect and ±100 for the full control effect; nearly all actives have a fitted effect of over 65% in size
JMJD2A Tudor = JMJD2A Tudor domain (human) inhibition. AlphaScreen JMJD2A-Tudor / H3K4me3 peptide binding. Potency, µM (highest dose often 114 µM), for the others: top-dose activity change, negative = inhibition, most hits filed as inhibitors. 390,000 tested, 4.4% active. AID 504339; also: % is scaled to controls: 0 for no effect and ±100 for the full control effect; nearly all actives have a fitted effect of over 50% in size
Target sequence (O75164 whole entry, looked up, the tested form may be a part): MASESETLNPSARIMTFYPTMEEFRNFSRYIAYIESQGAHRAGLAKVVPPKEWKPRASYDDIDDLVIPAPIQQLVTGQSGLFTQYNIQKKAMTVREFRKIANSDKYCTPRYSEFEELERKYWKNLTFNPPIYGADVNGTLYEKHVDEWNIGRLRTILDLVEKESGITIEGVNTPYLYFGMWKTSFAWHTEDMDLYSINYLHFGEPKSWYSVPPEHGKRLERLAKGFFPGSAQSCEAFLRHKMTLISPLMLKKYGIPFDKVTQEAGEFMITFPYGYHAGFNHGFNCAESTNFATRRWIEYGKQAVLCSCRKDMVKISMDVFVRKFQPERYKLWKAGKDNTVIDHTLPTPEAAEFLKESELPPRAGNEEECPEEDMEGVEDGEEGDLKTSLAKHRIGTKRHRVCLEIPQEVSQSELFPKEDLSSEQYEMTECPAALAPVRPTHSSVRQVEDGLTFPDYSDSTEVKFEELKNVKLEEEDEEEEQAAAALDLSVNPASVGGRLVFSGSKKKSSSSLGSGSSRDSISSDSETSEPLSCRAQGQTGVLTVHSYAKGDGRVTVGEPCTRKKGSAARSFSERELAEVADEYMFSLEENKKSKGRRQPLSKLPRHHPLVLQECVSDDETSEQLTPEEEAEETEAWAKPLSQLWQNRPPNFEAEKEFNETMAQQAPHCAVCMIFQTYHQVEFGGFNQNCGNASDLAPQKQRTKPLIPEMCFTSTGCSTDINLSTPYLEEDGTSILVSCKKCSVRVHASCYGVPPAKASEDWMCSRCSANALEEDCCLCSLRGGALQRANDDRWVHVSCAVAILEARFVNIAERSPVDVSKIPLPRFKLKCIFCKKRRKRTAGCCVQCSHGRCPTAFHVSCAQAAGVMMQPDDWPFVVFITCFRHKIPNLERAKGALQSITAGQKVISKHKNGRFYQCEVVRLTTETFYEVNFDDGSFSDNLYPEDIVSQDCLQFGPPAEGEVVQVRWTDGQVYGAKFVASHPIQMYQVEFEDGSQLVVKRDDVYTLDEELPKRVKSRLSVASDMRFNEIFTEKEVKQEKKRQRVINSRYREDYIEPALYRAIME
G9a inh = inhibitors of human histone lysine methyltransferase G9a; Q96KQ7; AID 504332; Potency, µM (series often up to 102 µM), for inactives: top-dose activity, negative = inhibition, hits mostly inhibitors; 350,000 tested, 8.8% active; G9a H3K9 monomethylation, AlphaScreen, 2 h; also: % is scaled to controls: 0 for no effect and ±100 for the full control effect; nearly all actives have a fitted effect of over 75% in size
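AlphaScreen read-out: biotin-H3K9 peptide (500 nM) methylation by 20 nM enzyme with 20 uM SAM, 2 h at room temperature after 15 min compound preincubation; anti-monomethyl H3K9 antibody plus donor/acceptor beads, 10 min dark.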
ALOX12 inh = blocks human arachidonate 12S-lipoxygenase. AID 1671190. Potency, µM (series often up to 108 µM), without a hit: top-dose activity change, negative = inhibition, actives largely listed as inhibitors. purified 12hLO, xylenol orange hydroperoxide absorbance. 580,000 tested, 1.1% active; also: % is scaled to controls: 0 for no effect and ±100 for the full control effect
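Purified human 12hLO (150 nM final) in 25 mM Hepes, 0.01% Triton X-100, pH 7.0 was preincubated 15 min at room temperature with compound. Then 40 uM arachidonic acid was added, 30 min. Hydroperoxide was read by Fe-XO absorbance ratio 573/405 nm.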
* hit, by the source's call; ? = inconclusive; . = no result shown; [ ] = another dose, or the depositor's remark. Most compounds without a hit are left out; they make up all but 9% or so of the library. Calls follow the shape of the dose curve; as a rule, active = well fitted curve in the direction sought with a large enough effect; inconclusive = small, poorly fitted or top-dose-only effect, or another doubt; inactive = no such curve, though single readings can be large; an effect the other way counts as inactive or inconclusive. Potency is read from the fitted curve at half-maximal effect.

SMILES	BAZ2B block	HP1b binding inh	PLK1 PBD inh	JMJD2A Tudor	G9a inh	ALOX12 inh
COc1cc(NC(=O)Cn2ccnc2)cc(OC)c1	.	.	.	.	.	1.5%
COC(=O)c1c(NC(=O)COC(=O)c2ccccc2O)sc2c1CCCCC2	32.3%	13.5%	-3.6%	3.4%	?	-4.6%
CCN(CC)S(=O)(=O)c1ccc2c(c1)nc(-c1ccccn1)n2C	3.7%	2.0%	-18.0%	31.6µM*	10µM*	?
O=c1[nH]nc(N2CCOCC2)c(=O)[nH]1	0.5%	-3.8%	4.74µM*	-35.3%[11.4 µM]	.	-5.4%
CC(=O)c1nc2ccccc2n1CCc1ccccc1	-3.7%	27.7%	6.9%	-5.8%	11.5%	416.5%
CC(C)C[C@@H](CN1CCCC1CN1C(=S)NC[C@@H]1Cc1ccccc1)N1C[C@H](Cc2ccccc2)N(CCc2ccccc2)C1=S (some centres not stated)	.	.	-25.3%	.	.	39.8µM*
COc1ccc(NC(=O)CN(CC(=O)Nc2ccc(OC)cc2)C(C)(C)CO)cc1	-22.5%	14.2%	3.9%	-14.9%	70.8µM*	-83.3%
O=C(CN1CCCN(S(=O)(=O)c2ccc(F)cc2)CC1)Nc1c(Cl)cccc1Cl	-1.2%	5.2%	-15.9%	-6.4%	-11.9%	11.4%
COc1cc(/C=C(\C#N)C(N)=O)cc(CSc2nc3ccccc3s2)c1O	.	.	.	.	5.01µM*	?
Cc1cc(NC(=NC2CC2)c2ccccc2)n(-c2ccccc2)n1	5.3%	-12.6%	-7.2%	-6.2%	?	-2.2%
N/C(=C\C(=O)c1cc(Cl)ccc1O)C(Cl)(Cl)Cl	-33.2%	?	6.7µM*	-27.2%[11.4 µM]	?	?
COc1ccccc1/C=C1\SC(=S)N(CCC(=O)NCCCn2ccnc2)C1=O	50.1µM*	32.4%	-11.3%	-1.0%	?	-16.9%
Cc1ccc(S(=O)(=O)N2CCCCC2CCNC(=O)C(=O)NCCc2ccco2)cc1 (configuration not stated)	?	-13.8%	-0.1%	-30.8%	?	-0.1%
CCOC(=O)C(C)N1C(=O)S/C(=C/c2cc(C)n(-c3ccccn3)c2C)C1=O (configuration not stated)	?	-31.3%	?	56.2µM*	6.7%[12.7 µM]	-14.4%
COc1cc(C2CC(=O)N3CN(c4cccc(C)c4)CSC3=C2C#N)ccc1O (configuration not stated)	.	.	.	.	.	2µM*
CC(C)[C@H]1c2ccc(F)cc2CC[C@@]1(CCN(C)CCCc1nc2ccccc2[nH]1)OC(=O)C1CC1	.	.	.	.	12.6µM*	?
CCOc1ccccc1OC(=O)c1cc2ccccc2oc1=O	-22.0%	19.5%	21.2µM*	?	0.3%	-9.8%
O=C(CS(=O)c1cccc(C(F)(F)F)c1)Nc1ccc(Cl)cc1Cl (configuration not stated)	36.0%	29.9%	-6.2%	0.0%	-27.5%[12.7 µM]	-1.7%
O=C(COC(=O)[C@@H]1CC(O)CN1S(=O)(=O)c1ccc([N+](=O)[O-])cc1)NC12CC3CC(CC(C3)C1)C2 (some centres not stated)	-5.7%	12.7%	1.3%	-7.7%	20µM*	-12.9%
CCCCc1nc2sc3c(SCC(=O)NCc4ccco4)ncnc3c2c2c1CCC2	?	2.3%	-12.1%	-32.2%	22.5%[0.501 µM]	?
O=C(Nc1nc2ccccc2s1)c1ccccc1[N+](=O)[O-]	-34.0%	22.4%	-0.1%	-14.5%	?	0.0%
CCCCn1c(-c2ccc([N+](=O)[O-])cc2)n[nH]c1=S	-5.1%	?	-11.2%	7.94µM*	?	?
COc1ccc(NC(=O)C2CC(c3cc(OC)c(OC)c(OC)c3)=NO2)cc1OC (configuration not stated)	-29.7%	-3.6%	-12.1%	-28.2%	?	2.0%
O=C1OC(Nc2ccc(Cl)cn2)c2ccccc21 (configuration not stated)	0.4%	27.2%	-4.8%	-22.6%	5.6%[59 µM]	459.3%
CN1C=C(C(F)(F)F)C=C/C1=C(\C#N)c1nnc2n1CCCCC2	-5.4%	20.3%	-13.0%	-12.8%	-9.7%	-17.1%
SMILES	BAZ2B block	HP1b binding inh	PLK1 PBD inh	JMJD2A Tudor	G9a inh	ALOX12 inh
O=S(=O)(c1ccccc1)c1nc(-c2ccco2)oc1NCCCN1CCOCC1	-29.7%	27.1%	-0.8%	-3.2%	14.1µM*	?
Cc1ccc2c(c1)cc(C(=O)N1CCN(C)CC1)n2C	.	.	.	.	.	3.4%
O=C(N/N=C/c1ccc(-c2ccc(S(=O)(=O)Nc3ncccn3)cc2)o1)c1cc2ccccc2cc1O	17.8µM*	28.2µM*	26.7µM*	50.1µM*	?	12.6µM*
NC(=O)C1(N2CCCCC2)CCN(C(=S)NCCc2ccccc2)CC1	-12.6%	34.7%	-3.6%	-14.3%	4.1%	-2.3%
O=c1[nH]cc(S(=O)(=O)Nc2ccc3c(c2)OCO3)c(=O)[nH]1	-8.5%	29.4%	-5.9%	-27.2%	50.1µM*	?
COc1ccccc1/C=C/C=N/n1c(-c2ccccc2)n[nH]c1=S	-2.6%	0.0%	?	-35.5%	.	?
O=C(CNC(=S)NC(=O)c1ccccc1)c1ccccc1	-7.6%	10.6%	-15.7%	-6.4%[57.1 µM]	?	?
O=C(C1CCN(C(=O)N2CC3CC(C2)[C@H]2CCCC(=O)N2C3)CC1)N1CCCC1 (some centres not stated)	.	.	.	.	.	22.1%
Cc1c(OCC(=O)NCc2cccnc2)ccc2c3c(c(=O)oc12)CCCC3	-14.3%	45.5%	3.5%	-9.0%	-5.9%	4.7%
COc1ccc(N2CCN(C(=O)c3oc4ccccc4c3NC(=O)c3ccccc3OC)CC2)cc1	-17.5%[57.1 µM]	13.6%	.	?	5.62µM*	-17.6%
CCOC(=O)c1ccc(-c2ccc(/C=N/NC(=O)CN(c3ccccc3Cl)S(C)(=O)=O)o2)cc1	?	6.2%[57 µM]	-7.6%	-13.7%	12.0%[59 µM]	16.9%
CCO[C@@H]1OC(C(N)=O)=C[C@H](C2CCCCC2)[C@H]1CCCO	2.8%	77.5%	-0.2%	5.6%	21.5%[12.7 µM]	-29.1%
CC(C)N1C(=O)S/C(=C/c2cn(CC#N)c3ccccc23)C1=O	.	.	.	.	.	4.47µM*
COc1ccc(C(=O)NCc2nnc(SCC(=O)N3CCCCC3)o2)cc1OC	-16.7%	32.2%	-0.6%	3.1%	79.4µM*	-25.9%
CCOC(=O)c1c(C)oc2c1c(CN1CCN(C(=O)OCC)CC1)c(O)c1ccccc12	?	-26.5%	?	?	3.16µM*	?
CC(=O)C1=C(C)OC(N)=C(C#N)C1c1ccncc1 (configuration not stated)	9.2%	45.5%	-14.6%	-5.4%	?	0.0%
CN(Cc1nc2ccccc2[nH]1)C(=O)C1CCC(=O)N(CCc2cccc(F)c2)C1 (configuration not stated)	-13.5%	7.2%	2.2%	-10.9%	-5.4%	5.0%
CCCCOC(=O)n1ccc(C(=O)Nc2ccccc2OC)n1	20.8%	53.5%	-0.8%	11.7%	52.5%	-7.4%
CCC(C)c1nccnc1OC (configuration not stated)	.	.	.	.	.	13.0%[176 µM]
COc1ccc(NC(=O)c2c(NC(=O)CCC(=O)O)sc(-c3ccccc3)c2C)cc1	-33.6%	-25.1%	23.8µM*	-19.3%	5.62µM*	?

Bioassay records (PubChem BioAssay)
